# Source: PubChem (National Center for Advancing Translational Sciences (NCATS))
# IL-1B inflam inh: inflammasome signaling inhibition, IL-1 beta readout | hit rate 4.7% among 360,000 | AID 743279 | activity change, % at 57.5 µM | THP-1 LPS/ATP IL-1B secretion, AlphaLISA, 16 h; hits give low values; in the data active = activity change below about -50%; inconclusive = mostly about -30% to -49%
#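 THP-1 cells pretreated 1 hr with compounds (up to 57.5 uM final), then stimulated with LPS (250 ng/mL final) plus ATP (1.25 mM final); secreted IL-1B measured by AlphaLISA after 16 hr, decreased signal indicating inhibition.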
# HT1080 IDH1KD tx: toxicity to HT-1080 IDH1 knockdown cells (counter line); HT-1080 IDH1 knockdown viability, ATP luminescence, 48 h; Potency, µM (top dose mostly 46.1 µM), without a hit: at the highest dose activity, negative = toxicity, most hits filed as cytotoxic; hit rate 2% among 360,000; AID 686971;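 note: potency is the fitted concentration of half-maximal effect; 0% = DMSO wells and -100% = cell-free medium wells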
#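 % activity derives from luminescence (CellTiter-Glo), normalised to DMSO and no-cell wells. HT-1080-IDH1KD cells, 750/well, had 48 h compound exposure at 37 °C.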
# TDP1 cell noCPT: qHTS for Inhibitors of human tyrosyl-DNA phosphodiesterase 1 (TDP1): qHTS in cells in absence of CPT; hit rate 15% among 420,000; Potency, µM (titrated, usually from 46.2 µM), for the others: top-dose activity change, negative = growth inhibition, actives largely listed as inhibitors; DT40 Tdp1-/- hTDP1 cells, no CPT, ATP luminescence, 48 h; AID 686978, 2013; note: potency is the fitted concentration of half-maximal effect; nearly all actives have a fitted effect of over 55% in size
#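 Luminescent ATP content (CellTiter-Glo) served as the growth readout. Knockout chicken DT40 cells expressing human TDP1 were exposed to compounds without camptothecin for a minimum 48 hr at 37 °C.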
# DT40 TDP1 CPT: growth inhibition of DT40 Tdp1-/-;hTDP1 cells with camptothecin (screen for TDP1 inhibitors). chicken DT40 Tdp1-/-;hTDP1 cells + 20 nM CPT, ATP luminescence, 48 h. hit rate 12% among 420,000. Potency, µM (titrated, usually from 46.2 µM), for the others: at the top dose activity change, negative = growth inhibition, most hits filed as inhibitors; note: potency is the fitted concentration of half-maximal effect; nearly all actives have a fitted effect of over 55% in size
#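 Cell growth measured by CellTiter-Glo luminescence after a minimum 48 h, 37 C compound exposure with 20 nM CPT in Tdp1-knockout DT40 cells stably expressing hTDP1, seeded 400/well; qHTS titration format.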
# 12-LOX inh: ALOX12 (human) lipoxygenase inhibition. Potency, µM (top dose mostly 108 µM), without a hit: at the highest dose activity change, negative = inhibition, most hits filed as inhibitors. hit rate 1.1% among 580,000. purified 12hLO, xylenol orange hydroperoxide absorbance. AID 1671190; note: potency is the fitted concentration of half-maximal effect
# Target sequence (P18054 whole entry, looked up): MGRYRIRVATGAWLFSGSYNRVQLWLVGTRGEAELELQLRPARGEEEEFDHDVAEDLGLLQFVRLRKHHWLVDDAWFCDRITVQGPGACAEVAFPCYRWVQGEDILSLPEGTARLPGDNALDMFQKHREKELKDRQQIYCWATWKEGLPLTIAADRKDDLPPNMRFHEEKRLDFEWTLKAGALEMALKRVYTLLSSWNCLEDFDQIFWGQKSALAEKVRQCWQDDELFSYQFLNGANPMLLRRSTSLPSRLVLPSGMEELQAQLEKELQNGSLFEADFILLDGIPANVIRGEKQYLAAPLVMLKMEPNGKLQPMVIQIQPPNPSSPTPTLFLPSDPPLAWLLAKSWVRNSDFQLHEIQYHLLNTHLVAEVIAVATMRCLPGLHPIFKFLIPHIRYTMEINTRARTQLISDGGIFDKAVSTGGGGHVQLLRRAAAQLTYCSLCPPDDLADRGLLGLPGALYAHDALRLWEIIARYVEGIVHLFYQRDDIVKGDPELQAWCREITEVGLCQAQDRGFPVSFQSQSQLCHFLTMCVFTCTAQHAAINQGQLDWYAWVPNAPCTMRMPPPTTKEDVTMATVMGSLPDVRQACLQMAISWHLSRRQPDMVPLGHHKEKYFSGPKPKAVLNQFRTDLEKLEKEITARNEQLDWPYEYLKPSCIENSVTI
#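 Purified human 12hLO (150 nM final) in 25 mM Hepes, 0.01% Triton X-100, pH 7.0 was preincubated 15 min at room temperature with compound. Then 40 uM arachidonic acid was added, 30 min. Hydroperoxide was read by Fe-XO absorbance ratio 573/405 nm.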
# HT1080-NT tox: kills 2HG-producing HT-1080-NT fibrosarcoma cells; Potency, µM (titrated, usually from 46.1 µM), without a hit: top-dose activity, negative = less viability, actives largely listed as cytotoxic; HT-1080-NT fibrosarcoma viability, CellTiter-Glo ATP luminescence, 48 h; hit rate 1.6% among 360,000;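 note: NT is the 2HG producing partner of a matched IDH1 knockdown line; potency is the fitted concentration of half-maximal effect; 0% = DMSO-treated cells and -100% = media-only wells without cells; nearly all actives have a fitted effect of over 55% in size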
#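 Fibrosarcoma NT cells, 750 per well in 5% FBS RPMI, were exposed to compound for 48 hours. Viability: CellTiter-Glo luminescence.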
# Starred values were filed as active, the others as inactive; i = inactive; ? = inconclusive; nt = no result shown; ! = repeats disagree; [ ] = another dose, or the depositor's remark. This excerpt belongs to a sample that is enriched for hits. Unless noted, calls come from the whole dose curve; as a rule, active = well fitted curve in the direction sought with a large enough effect; inconclusive = small, poorly fitted or top-dose-only effect, or another doubt; inactive = no such curve, though single readings can be large; an effect the other way counts as inactive or inconclusive. Unless noted, % is set by controls: 0 for no effect and ±100 for the full control effect.
SMILES,IL-1B inflam inh,HT1080 IDH1KD tx,TDP1 cell noCPT,DT40 TDP1 CPT,12-LOX inh,HT1080-NT tox
CCN(CC)CCNC(C(=O)OCCC(C)C)c1ccccc1 (stereo unspecified),nt,nt,5.31µM*,9.44µM*,nt,nt
O=C(CCN1C(=O)/C(=C/c2ccc(F)cc2)SC1=S)N[C@@H](CO)Cc1ccccc1,-51.6*,1.7%,20.6µM*,16.4µM*,3.3%,-0.9%
Cn1c(=O)oc2cc(S(=O)(=O)N3CCN(c4ccccc4F)CC3)ccc21,49.7,-1.7%,-6.8%,0.4%,28.8%,13.4%
O=C(c1c(F)cccc1F)N1CCC(OC2CCN(Cc3ccccc3)CC2)CC1,nt,nt,nt,nt,13.0%,nt
CCN(CC)c1ccc(C2NC(=O)c3ccccc3N2)cc1 (stereo unspecified),38.7,?,13µM*,7.31µM*,7.4%,?
Cc1noc(C)c1COC(=O)/C=C/c1ccc(Cl)cc1,6.8,-0.1%,16.4µM*,?,-5.3%,7.9%
Cc1cccc(NC(=O)c2cccc(Cn3cc(Br)c([N+](=O)[O-])n3)c2)c1C,?,-10.9%,20.6µM*,?,-9.4%,-27.1%
O=S(=O)(c1ccc(Cl)cc1)c1snnc1-c1ccccc1,-115.2*,7.31µM*,4.11µM*,5.17µM*,0.0%,11.6µM*
CCOc1ccc(C(C)=O)cc1CN(C)CC(=O)Nc1ccc(Cl)cc1,nt,nt,nt,nt,-21.2%,nt
Cc1sc2ncnc(N3CCC(C(=O)Nc4ccc(S(N)(=O)=O)cc4)CC3)c2c1C,-7.7,-1.3%,14.6µM*,?,-8.0%,-18.7%
CCOc1nccnc1NC1CCN(C(=O)Cc2cccs2)CC1,nt,nt,nt,nt,18.7%,nt
Cc1ccc(NS(=O)(=O)c2cccc(C(=O)N3CCCCCC3)c2)cc1,-3.1,-9.7%,20.6µM*,?,-20.1%,-14.4%
CCOC(=O)c1ccc(Nc2nc(N)c3cc(OC)c(OC)cc3n2)cc1,-10.3,-0.3%,20.6µM*,7.31µM*,?,-2.1%
COc1ccccc1CNC(=O)C1(C)CCN1C(=O)Cc1ccc(-c2ccccc2)cc1 (stereo unspecified),-23.4,?,14.6µM*,16.4µM*,-11.9%,?
COc1cc2nc(N3CCCCC3)nc(NC3CCN(Cc4ccccc4)CC3)c2cc1OC,nt,10µM*,3.16µM*,5.01µM*,nt,14.1µM*
O=S1(=O)C=C(SCc2cccc(Cl)c2)Nc2ccccc21,-50.6*,12.1%,-27.1%,?,-22.0%,0.3%
COc1cccc(C(C)(O)c2nc(-c3ccc(S(C)(=O)=O)cc3)cs2)c1 (stereo unspecified),-10.5,-29.1%,18.4µM*,?,-3.0%,-16.7%
COc1ccc(-c2c(C)oc3cc(OCC#N)ccc3c2=O)cc1OC,nt,nt,nt,nt,-3.4%,nt
CCOC(=O)C1CCCN(Cc2cn3c(-c4ccc(Br)cc4)nnc3s2)C1 (stereo unspecified),nt,nt,6.51µM*,5.17µM*,-13.8%,nt
NCCC(=O)N1CCCC1,nt,nt,nt,nt,-11.4%,nt
CC(C)[C@H]1CN=C2N(C[C@H](C)NC(=O)CCC3CCCCC3)[C@H](Cc3ccc(O)cc3)CN21,0.0,?,6.51µM*,6.51µM*,?,-22.4%
O=S(=O)(c1ccc(OC(F)(F)F)cc1)N1CCN(Cc2ncc(-c3ccc(F)cc3)o2)CC1,nt,nt,nt,nt,-9.4%,nt
Cc1nc(NCc2ccco2)c2oc3ccccc3c2n1,-5.3,-0.8%,10.3µM*,?,?,-20.5%
C[C@]12c3[nH]c4ccccc4c3CCN1C(=O)C(CC(=O)NCCc1ccccn1)C[C@@H]2C(=O)N1CCCCC1 (stereo partly specified),-12.5,-0.4%,?,-29.8%,13.7%,5.9%
Cc1cc(NC(=O)Cc2c(F)cccc2Cl)no1,2.8,-9.9%,?,14.6µM*,2.2%,4.8%
SMILES,IL-1B inflam inh,HT1080 IDH1KD tx,TDP1 cell noCPT,DT40 TDP1 CPT,12-LOX inh,HT1080-NT tox
CC(C)c1ccc(N(CC(=O)N/N=C/c2ccc(OC3CSC3)cc2)S(=O)(=O)c2ccccc2)cc1,-26.1,0.1%,?,23.1µM*,-18.2%,-2.5%
CC1CC(C)CN(C(=O)CSC2=Nc3ccccc3C3=NC(Cc4c[nH]c5ccccc45)C(=O)N23)C1 (stereo unspecified),-12.9,-10.3%,16.4µM*,?,nt,-7.0%
CCOC(=O)C1CCCN(C2=NC(=O)/C(=C/c3ccc(N(C)C)cc3)S2)C1 (stereo unspecified),-83.1*,?,?,?,-5.7%,-10.2%
COc1ccccc1Cc1c(-c2ccco2)nc2c3ccccc3ccn12,-2.0,?,16.4µM*,23.1µM*,?,?
CCN1C(=NCC2CC2)N[C@@H](c2ccccc2)C(C(=O)OC)=C1C,7.3,1.2%,?,?,?,-0.9%
CCOc1ccc(N(C)S(=O)(=O)c2cc(-c3cc(C)no3)ccc2OC)cc1,-10.3,-25.4%,14.6µM*,23.1µM*,-2.8%,-13.1%
Cc1ccc(-n2cc(CNC(C)c3cnn(C)c3C)c(-c3ccc(F)cc3)n2)cc1 (stereo unspecified),?,0.8%,2.91µM*,5.17µM*,10.8%,1.0%
CC(C)Nc1ccc(Nc2ccnc3cc4ccccc4cc23)cc1,-106.5*,5.17µM*,7.31µM*,8.2µM*,?,?
Cc1cc(=O)[nH]c2cc(O)ccc12,22.9,-5.8%,3.7%,5.4%,-13.0%,9.2%
O=C1c2ccccc2CCC1CNCCc1ccc(O)cc1 (stereo unspecified),nt,nt,20.6µM*,-82.8%,-1.8%,nt
COC(=O)c1cc(C)nc2onc(-c3ccc(F)cc3)c12,nt,nt,nt,nt,-14.9%,nt
CC(C)(C)NC(=O)C[C@H]1C[C@H](C(=O)N2CCCCC2)[C@@]2(CCc3ccccc3)c3[nH]c4cc(-c5ccco5)ccc4c3CCN2C1=O,0.0,-4.8%,23.1µM*,18.4µM*,?,-5.4%
CC1CCC[C@]2(CCc3cc4c5c(c(=O)oc4cc3O2)CCCC5)C1 (stereo partly specified),nt,nt,nt,nt,-29.0%,nt
CC(OC(=O)c1ccc2c(c1)NC(=O)CS2)C(=O)NC1CCCC1 (stereo unspecified),nt,nt,nt,nt,0.4%,nt
CCOC(CCn1c(SCc2cccc([N+](=O)[O-])c2)nc2ccccc2c1=O)OCC,-28.7,-27.9%,?,16.4µM*,-17.1%,?
CC(C)CSc1ncnc2c1oc1nc3c(cc12)COC(C)(C)C3,-5.8,8.3%,-2.5%,0.5%,3.8%,-6.2%
